Measured values taken from PubChem BioAssay.
Activity calls are given as the source filed them.

Columns and labels:
[1] = system: Plasmodium falciparum Sir2 (PF13_0152, Sir2A); assay: pfSir2 binders on small-molecule microarrays, primary screen, biochemical, small-molecule microarray, 635 nm fluorescence (AID 1098); details: small-molecule microarray binding, fluorescence 635 nm; higher = more signal;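 also: score merges spot fluorescence intensity with its signal-to-noise ratio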
[2] = small-molecule microarray binders of probe aDKK1, primary screen, biochemical, biotinylated probe, 635/667 nm fluorescence (AID 1099); details: higher = more signal;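 also: score merges 667nm spot fluorescence with signal to noise across triplicate slides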
[3] = small-molecule microarray binders of probe aCHRDL2, primary screen, biochemical, biotinylated probe, 635/667 nm fluorescence (AID 1100); details: higher = more signal
[4] = splicing luciferase reporter signal modulators, primary screen, spliceosome inhibition project, cell-based, HEK293, splice +/- reporter (AID 1101); details: luminescence, 24 h, higher = more signal, called active from +8 up or from −8 down;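 also: HEK293 cells carrying a splicing-competent luciferase reporter gene; test concentration not given here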
[5] = molecular target: Fibroblast growth factor 10 (Homo sapiens) (UniProt O15520); assay: FGF10 binders on small-molecule microarrays, primary screen, biochemical, small-molecule microarray, 635 nm fluorescence (AID 1102); details: FGF10 binding, fluorescence 635 nm, higher = more signal
Chain of Fibroblast growth factor 10 (Homo sapiens) (O15520 whole entry, looked up): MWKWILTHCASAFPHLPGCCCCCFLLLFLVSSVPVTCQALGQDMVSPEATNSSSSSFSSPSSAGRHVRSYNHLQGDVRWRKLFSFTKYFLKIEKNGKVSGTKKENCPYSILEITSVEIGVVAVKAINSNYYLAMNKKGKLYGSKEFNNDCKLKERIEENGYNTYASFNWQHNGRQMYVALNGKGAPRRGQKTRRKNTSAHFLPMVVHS

[6] = system: glycogen synthase kinase-3 (GSK3A per assay name; protocol says GSK3B); assay: GSK3 binders on small-molecule microarrays, primary screen, biochemical, small-molecule microarray, 635 nm fluorescence, GSK3A (AID 1103); details: small-molecule microarray binding, fluorescence 635 nm; higher = more signal; also: the record names both GSK3A and GSK3B
[7] = molecular target: Epidermal growth factor receptor (Homo sapiens) (UniProt P00533); assay: EGFR binders on small-molecule microarrays, primary screen, biochemical, small-molecule microarray, 635 nm fluorescence (AID 1104); details: EGFR binding, higher = more signal;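 also: score merges 667 nm emission intensity with spot signal to noise over triplicate slides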
Chain of Epidermal growth factor receptor (Homo sapiens) (P00533 whole entry, looked up): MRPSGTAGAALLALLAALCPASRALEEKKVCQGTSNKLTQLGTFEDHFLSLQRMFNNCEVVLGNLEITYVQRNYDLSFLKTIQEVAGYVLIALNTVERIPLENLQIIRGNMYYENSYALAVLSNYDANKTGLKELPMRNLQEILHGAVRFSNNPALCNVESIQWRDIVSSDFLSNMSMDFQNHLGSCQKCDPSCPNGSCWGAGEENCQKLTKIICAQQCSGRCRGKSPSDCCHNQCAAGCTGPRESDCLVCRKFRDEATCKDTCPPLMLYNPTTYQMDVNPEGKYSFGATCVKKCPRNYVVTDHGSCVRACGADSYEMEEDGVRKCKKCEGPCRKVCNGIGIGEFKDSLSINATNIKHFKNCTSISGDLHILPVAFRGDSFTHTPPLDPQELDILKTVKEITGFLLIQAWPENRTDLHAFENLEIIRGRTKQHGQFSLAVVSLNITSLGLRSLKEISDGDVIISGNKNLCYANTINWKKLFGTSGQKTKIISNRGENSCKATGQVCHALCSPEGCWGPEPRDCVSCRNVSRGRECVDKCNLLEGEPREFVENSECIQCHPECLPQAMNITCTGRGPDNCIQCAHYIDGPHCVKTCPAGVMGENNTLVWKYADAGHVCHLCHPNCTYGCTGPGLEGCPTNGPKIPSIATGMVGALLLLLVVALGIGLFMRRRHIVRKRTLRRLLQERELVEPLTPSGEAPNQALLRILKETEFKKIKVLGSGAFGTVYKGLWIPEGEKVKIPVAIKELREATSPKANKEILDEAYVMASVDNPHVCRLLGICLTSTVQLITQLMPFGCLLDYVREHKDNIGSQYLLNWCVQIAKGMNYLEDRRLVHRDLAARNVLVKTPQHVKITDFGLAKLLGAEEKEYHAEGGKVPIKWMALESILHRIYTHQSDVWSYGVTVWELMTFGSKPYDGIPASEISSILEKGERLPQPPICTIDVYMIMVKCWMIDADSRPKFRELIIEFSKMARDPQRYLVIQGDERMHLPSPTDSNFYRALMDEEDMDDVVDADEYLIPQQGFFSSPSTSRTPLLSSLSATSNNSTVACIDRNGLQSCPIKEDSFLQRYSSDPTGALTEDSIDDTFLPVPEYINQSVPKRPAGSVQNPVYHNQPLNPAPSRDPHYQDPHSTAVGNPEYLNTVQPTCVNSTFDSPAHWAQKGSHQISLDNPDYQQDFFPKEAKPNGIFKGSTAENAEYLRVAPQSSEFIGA

[8] = molecular target: Follistatin-related protein 3 (Homo sapiens) (UniProt O95633); assay: FSTL3 binders on small-molecule microarrays, primary screen, biochemical, small-molecule microarray, 635 nm fluorescence (AID 1105); details: FSTL3 binding, higher = more signal;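 also: score merges emission near 667 nm and signal to noise per printed spot across three slides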
Chain of Follistatin-related protein 3 (Homo sapiens) (O95633 whole entry, looked up): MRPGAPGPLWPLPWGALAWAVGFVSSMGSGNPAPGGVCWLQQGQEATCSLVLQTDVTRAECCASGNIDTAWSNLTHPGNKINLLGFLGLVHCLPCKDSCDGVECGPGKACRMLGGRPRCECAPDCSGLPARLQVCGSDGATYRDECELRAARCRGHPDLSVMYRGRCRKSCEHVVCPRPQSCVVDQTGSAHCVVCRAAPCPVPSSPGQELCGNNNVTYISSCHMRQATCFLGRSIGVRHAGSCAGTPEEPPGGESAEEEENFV

[9] = molecular target: Dickkopf-related protein 1 (Homo sapiens) (UniProt O94907); assay: DKK1 binders on small-molecule microarrays, primary screen, biochemical, small-molecule microarray, 635 nm fluorescence scan (AID 1106); details: DKK1 binding, higher = more signal;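 also: score merges emission near 667 nm with signal to noise over three replicate slides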
Chain of Dickkopf-related protein 1 (Homo sapiens) (O94907 whole entry, looked up): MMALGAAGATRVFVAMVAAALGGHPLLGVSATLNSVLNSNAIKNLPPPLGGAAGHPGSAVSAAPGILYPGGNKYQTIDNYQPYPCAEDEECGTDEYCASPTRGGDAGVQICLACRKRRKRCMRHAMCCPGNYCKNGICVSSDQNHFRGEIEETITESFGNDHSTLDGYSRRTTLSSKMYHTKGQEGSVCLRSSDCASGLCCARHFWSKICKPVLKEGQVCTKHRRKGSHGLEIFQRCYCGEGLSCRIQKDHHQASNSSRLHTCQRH

[10] = system: Inhibin beta A chain (activin A); assay: INHBA (activin A) binders on microarrays, primary screen, biochemical, small-molecule microarray, 635 nm fluorescence scan (AID 1107); details: small-molecule microarray binding, higher = more signal;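 also: mouse activin A protein probed at 4.33 µg/mL on printed slides; score merges bound-protein fluorescence near 667 nm with spot signal-to-noise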
[11] = system: Human papillomavirus type 1a protein E7 (residues 44-93); assay: HPV1a E7 fragment binders on microarrays, primary screen, biochemical, small-molecule microarray, residues 44-93, 635 nm fluorescence (AID 1108); details: small-molecule microarray binding, fluorescence 635 nm; higher = more signal;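 also: E7 fragment applied at 1 µg/mL in TBST for 1 h at 4 C; score combines spot fluorescence with its signal to noise ratio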
[12] = modulators of HCV replicon luciferase signal, primary screen, HCV replication inhibitor project, Huh7 cells, luciferase reporter (AID 1109); details: 48 h, higher = more signal;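 also: huh7 hepatoma cells harbouring a luciferase neomycin HCV replicon reporter; luciferase luminescence as measure of HCV replicon replication; test concentration not given here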
[13] = molecular target: Left-right determination factor 2 (Homo sapiens) (UniProt O00292); assay: LEFTY2 binders on small-molecule microarrays, primary screen, biochemical, small-molecule microarray, 635 nm fluorescence scan (AID 1110); details: LEFTY2 binding, higher = more signal
Chain of Left-right determination factor 2 (Homo sapiens) (O00292 whole entry, looked up): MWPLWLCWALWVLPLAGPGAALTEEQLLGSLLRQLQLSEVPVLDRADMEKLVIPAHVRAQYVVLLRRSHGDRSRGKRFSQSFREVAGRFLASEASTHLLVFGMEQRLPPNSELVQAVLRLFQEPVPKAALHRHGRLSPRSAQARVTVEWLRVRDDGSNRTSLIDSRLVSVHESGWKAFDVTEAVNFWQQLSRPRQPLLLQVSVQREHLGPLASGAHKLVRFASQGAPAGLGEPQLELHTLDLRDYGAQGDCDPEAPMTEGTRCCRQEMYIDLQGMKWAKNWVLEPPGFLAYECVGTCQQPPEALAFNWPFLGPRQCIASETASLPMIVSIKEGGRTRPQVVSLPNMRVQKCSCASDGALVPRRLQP

[14] = molecular target: Calmodulin-1 (Homo sapiens) (UniProt P0DP23); assay: CALM1 binders on microarrays, EGTA buffer, profiling panel, biochemical, small-molecule microarray, Cy5-labelled CALM1 (AID 1111); details: Cy5-CALM1 binding fluorescence, higher = more signal;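 also: labelled calmodulin applied in Tris saline Tween buffer holding calcium plus EGTA and DTT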
[15] = molecular target: Calmodulin-1 (Homo sapiens) (UniProt P0DP23); assay: calcium-bound CALM1 binders on microarrays, profiling panel, artefact control for SMM control-protein annotation, biochemical, small-molecule microarray, Cy5-labelled CALM1, plus calcium (AID 1112); details: Cy5-CALM1 binding fluorescence, higher = more signal;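 also: score merges spot fluorescence with signal to noise from triplicate slides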
[16] = small-molecule microarray binders of probe aWnt5a, primary screen, biochemical, biotinylated probe, 635/667 nm fluorescence (AID 1113); details: higher = more signal;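 also: score merges 667 nm fluorescence intensity with signal-to-noise per printed feature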
[17] = small-molecule microarray binders of probe aShh, primary screen, biochemical, biotinylated probe, 635/667 nm fluorescence (AID 1114); details: higher = more signal;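 also: probe is biotin-labelled aShh protein from a stem cell growth factor screen; measures binding of labelled protein to compounds printed on the slide; score merges feature fluorescence at 667 nm with signal-to-noise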
[18] = small-molecule microarray binders of probe aNog, primary screen, biochemical, biotinylated probe, 635/667 nm fluorescence (AID 1115); details: higher = more signal;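 also: probe is biotinylated aNog protein used at 0.15 µg/mL for 1 h at 4 C; z-score combines 667 nm fluorescence of each spot with its signal to noise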
[19] = molecular target: Torsin-1A-interacting protein 1 (Homo sapiens) (UniProt Q5JTV8); assay: LAP1 binders from COS7 cell lysate, primary screen, small-molecule microarray, 635/667 nm fluorescence (AID 1116); details: COS7-hLAP1 lysate binding, 635 nm fluorescence, higher = more signal
Chain of Torsin-1A-interacting protein 1 (Homo sapiens) (Q5JTV8 whole entry, looked up): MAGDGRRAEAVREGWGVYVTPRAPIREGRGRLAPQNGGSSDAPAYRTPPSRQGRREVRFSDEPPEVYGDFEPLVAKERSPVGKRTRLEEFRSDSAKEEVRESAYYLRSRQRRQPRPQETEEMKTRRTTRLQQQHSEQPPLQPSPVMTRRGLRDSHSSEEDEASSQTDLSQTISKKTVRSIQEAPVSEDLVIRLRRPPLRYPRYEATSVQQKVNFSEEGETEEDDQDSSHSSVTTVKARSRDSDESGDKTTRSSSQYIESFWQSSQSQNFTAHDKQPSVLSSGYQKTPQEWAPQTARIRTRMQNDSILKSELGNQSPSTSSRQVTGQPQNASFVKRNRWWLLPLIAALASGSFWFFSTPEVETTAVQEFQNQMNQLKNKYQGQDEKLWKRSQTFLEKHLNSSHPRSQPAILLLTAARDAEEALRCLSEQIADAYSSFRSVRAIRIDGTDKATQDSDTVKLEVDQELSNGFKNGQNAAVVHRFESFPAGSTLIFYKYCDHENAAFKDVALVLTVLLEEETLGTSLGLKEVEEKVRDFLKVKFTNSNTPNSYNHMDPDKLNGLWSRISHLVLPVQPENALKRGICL

[20] = molecular target: Alpha-bungarotoxin (Bungarus multicinctus) (UniProt P60615); assay: alpha-bungarotoxin binders on microarray, profiling panel, artefact control for SMM control protein annotation, biochemical, small-molecule microarray, Alexa647 label, 635/667 nm fluorescence (AID 1117); details: alpha-BTX-A647 binding fluorescence, higher = more signal
Chain of Alpha-bungarotoxin (Bungarus multicinctus) (P60615 whole entry, looked up): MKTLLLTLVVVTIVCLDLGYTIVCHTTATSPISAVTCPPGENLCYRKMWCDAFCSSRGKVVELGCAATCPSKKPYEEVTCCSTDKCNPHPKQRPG

| SMILES | composite z-score [1] | composite z-score [2] | composite z-score [3] | z-score [4] | composite z-score [5] | composite z-score [6] | composite z-score [7] | composite z-score [8] | composite z-score [9] | composite z-score [10] | composite z-score [11] | z-score [12] | composite z-score [13] | composite z-score [14] | composite z-score [15] | composite z-score [16] | composite z-score [17] | composite z-score [18] | composite z-score [19] | composite z-score [20] |
| --- | --- | --- | --- | --- | --- | --- | --- | --- | --- | --- | --- | --- | --- | --- | --- | --- | --- | --- | --- | --- |
| CCCC[C@@H](O)C1=C(COC)Cn2c(=O)n(-c3ccccc3)c(=O)n2[C@H]1CO | -0.0092 | -0.399 | -0.318 | -0.446 (inactive) | 0.035 | 0.0617 | -0.464 | -0.0013 | -0.184 | 0.749 | -0.877 | 1.36 | -0.1 | -0.97 | -0.694 | -0.172 | -0.2 | 0.474 | 0.0334 | -0.115 |
| C=C(CCCC)C(=O)CC[C@H](OC(C)=O)c1ccccc1OCCO | 1.51 | -0.179 | -0.123 | 1.77 (inactive) | 0.633 | -0.783 | 0.333 | 0.467 | 0.513 | 0.491 | -0.0354 | -3.4 | 0.549 | -0.592 | -1.13 | -0.0182 | 0.0121 | -0.234 | 0.173 | -0.106 |
| CN(C)CCCCNC(=O)[C@H]1C[C@H]2C(=O)NCC(=O)N2[C@H]1c1cccc(OCCO)c1 | 0.828 | -0.173 | 0.084 | -0.706 (inactive) | 1.02 | -0.54 | 0.138 | 0.186 | 0.168 | -0.09 | -0.433 | 0.195 | -0.443 | 0.0097 | 0.706 | -0.0685 | -0.285 | -0.437 | 0.668 | -0.115 |
| COc1ccccc1CN1C(=O)c2ccccc2[C@](Cc2ccccc2I)(C(=O)NCCCN(C)C)[C@@H]1c1ccc(CO)cc1 | 1.2 | -0.556 | -0.376 | -1.79 (inactive) | -0.0448 | 1.22 | 0.221 | 0.158 | 0.0393 | 0.545 | 1.35 | -3.5 | -0.371 | -0.167 | -0.272 | 0.134 | 0.215 | 1.44 | 0.549 | 0.812 |
| NCCCC[C@@H]1NC(=O)[C@H]2C[C@@H](C(=O)NCc3ccc(F)cc3)[C@@H](c3ccc(O)cc3)N2C1=O | 1.6 | 0.831 | 1.07 | 0.374 (inactive) | 0.186 | 1.33 | 0.117 | 1 | 0.496 | 1.2 | 1.18 | -0.0038 | 0.567 | 1.17 | 0.428 | -0.0161 | 0.452 | -0.171 | 2.33 | 1.26 |
| COC(=O)[C@@]1(Cc2ccccc2)[C@@H]2[C@@H](CC(=O)[C@H]2CC(=O)C(=O)N(C)C)CN1C(=O)c1ccccc1 | 1.05 | 0.0889 | 0.929 | -0.155 (inactive) | 0.225 | -0.901 | -0.185 | -0.0272 | -0.782 | 0.988 | 0.426 | -0.96 | -0.116 | 0.518 | 0.599 | 0.0078 | -0.0322 | 0.859 | 1.38 | 0.43 |
| CC(=O)c1ccc(C(O)C2C=CC3C(=O)N(C)C(=O)C3N2NC(=O)OC(C)(C)C)cc1 (stereo not given) | 1.44 | 0.86 | 0.948 | 1.66 (inactive) | 1.17 | 0.944 | -0.499 | 0.425 | -0.698 | -0.149 | 0.955 | -0.859 | 0.237 | 2.2 | 1.19 | 0.0279 | 0.207 | 1.7 | 0.486 | 2.12 |
| CCOC(=O)C1=CC[C@@H](c2ccccc2Cl)N(S(=O)(=O)c2ccc(C)cc2)[C@H]1c1cccc(OC)c1 | 0.662 | -0.0972 | -0.335 | 0.751 (inactive) | 0.331 | 0.269 | -0.055 | 0.536 | -0.237 | 0.406 | 0.414 | -0.587 | -0.0038 | 0.107 | 0.369 | 0.0382 | 0.123 | 0.216 | 0.111 | 0.253 |
| COCCOC(=O)N1C(=O)[C@@]2(c3cc(C#CC4(O)CCCCCC4)ccc31)[C@H](C(=O)NC[C@H](O)c1ccccc1)[C@H]1C(=O)O[C@H](c3ccccc3)[C@H](c3ccccc3)N1[C@@H]2c1ccc(O)cc1 | 1.36 | 0.203 | 0.316 | 0.209 (inactive) | 0.779 | 1.29 | -0.0406 | 0.334 | -0.0026 | 0.386 | -0.132 | -0.68 | 0.0174 | 1.37 | -0.112 | 0.0718 | -0.0055 | -0.111 | 1.14 | 1.61 |
| COCCOC(=O)N1C(=O)[C@@]2(c3cc(C#CC4=CCCCC4)ccc31)[C@H](C(=O)N1CCN(c3ncccn3)CC1)[C@H]1C(=O)O[C@H](c3ccccc3)[C@H](c3ccccc3)N1[C@@H]2c1ccccc1OCCO | 0.419 | -0.082 | -0.296 | -0.544 (inactive) | 1.3 | 1.28 | 0.396 | 1.19 | 0.402 | 0.451 | 1.38 | -1.9 | 0.419 | 0.936 | 0.473 | -0.0778 | -0.19 | -0.0845 | 0.961 | 0.903 |
| [N-]=[N+]=NCc1ccccc1C[C@]1(C(=O)O)COC(c2ccc(OCCCO)cc2)=N1 | 0.991 | 0.261 | 1.12 | 0.544 (inactive) | -0.472 | -1.19 | -0.756 | -0.757 | -1.27 | 0.616 | -0.523 | -0.35 | -1.47 | 0.0347 | 1.01 | -0.15 | -0.341 | -0.277 | -1.24 | -0.711 |
| CC1CC/C=C\[C@H]2OC34C=CCN(c5ccc(Cl)cc5)C(=O)[C@H]3N(CCCO)C(=O)[C@]4(C)C2C(=O)O1 (stereo not given in full) | 0.312 | -0.0782 | 0.717 | 0.453 (inactive) | -1.32 | -1.28 | -1.1 | -0.949 | -1.42 | 0.596 | -0.678 | -1.07 | -1.33 | -0.484 | 0.456 | -0.124 | -0.0553 | -0.0211 | -1.06 | -0.859 |
| COc1cc(OC)c(C(O)C2C=CC3C(=O)N(c4ccccc4)C(=O)C3N2Nc2ccccc2F)cc1Br (stereo not given) | 0.76 | 0.805 | 0.95 | 0.484 (inactive) | 0.97 | 0.0826 | 0.256 | 1.45 | -0.351 | 0.625 | 1.31 | -1.17 | -0.137 | 1.96 | 0.764 | -0.0462 | 0.279 | 1.62 | 1.63 | 1.92 |
| CCOC(=O)C[C@H]1[C@H](OC(=O)c2cc3ccccc3oc2=O)[C@@H](NC(=O)C2CCCCC2)c2cc(OCCCO)ccc2N1C(=O)Cc1ccc(OC)cc1 | 0.199 | 0.0483 | 0.0801 | 0.0427 (inactive) | 1 | 0.469 | 0.193 | 0.397 | 0.447 | 0.6 | 0.612 | -0.938 | 0.304 | 0.126 | -0.182 | 0.0633 | 0.42 | 0.23 | 0.404 | 0.25 |
| COCC(=C=CC[C@@H](O)c1cccc(OCCO)c1)C[C@@H](O)COCc1ccccc1 | 0.264 | 0.613 | 0.67 | -0.51 (inactive) | 1.4 | 1.19 | -0.623 | 0.416 | -0.267 | 0.717 | 0.276 | -0.81 | -0.0586 | 1.8 | 1.35 | 0.284 | 0.0633 | -0.215 | 3.66 | 0.116 |
| [N-]=[N+]=NCc1ccccc1[C@H]1OC(c2ccc(OCCCO)cc2)=N[C@@]1(Cc1ccccc1)C(=O)N1CCOCC1 | 1.25 | 0.721 | 0.884 | -0.991 (inactive) | 1.37 | 1.33 | 0.0968 | 0.808 | -0.0244 | -0.303 | 1.06 | -2.31 | 0.335 | 1.48 | 0.779 | 0.186 | -0.226 | -0.461 | 1.43 | 1.28 |
| COCCOC(=O)N1C(=O)[C@@]2(c3ccccc31)[C@H](c1ccc(OCCO)cc1)N1[C@H](c3ccccc3)[C@H](c3ccccc3)OC(=O)[C@H]1[C@@H]2C(=O)N1CCN(c2ncccn2)CC1 | 1.22 | 0.639 | 0.539 | -0.483 (inactive) | 1.42 | 1.34 | 0.791 | 1.44 | 1.09 | 0.943 | 1.41 | -1.47 | 1.06 | 1.51 | 0.039 | -0.001 | -0.043 | 0.998 | 1.5 | 1.26 |
